Measured values: article PMC13541613, “GHT-SELEX demonstrates unexpectedly high intrinsic sequence specificity and complex DNA binding of many human transcription factors”

What follows are sequences tested against ZNF721 full-length (Homo sapiens, UniProt Q8TF20-2 1-923) (assay: HT-SELEX; 20 mM HEPES pH 7, 140 mM KCl, 5 mM NaCl, 1 mM K2HPO4, 2 mM MgSO4, 100 uM EGTA, ZnSO4, 0.1% Tween20; room temperature, 1 h; high values mean tight binding). Conditions: protein: ivt; tags: eGFP (N-terminal); dsDNA, one strand shown.
In short: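 Tagged transcription factor, expressed in HEK293 lysate or cell-free extract as a full-length protein or DNA-binding-domain fragment, was held on beads. It bound a randomized 40-base DNA library during 1 h at room temperature in low-stringency HEPES/KCl buffer with Tween20. Eluted DNA went through successive PCR cycles and Illumina sequencing of ~3 million 60 bp reads per sample. A higher relative k-mer count in the selected reads denotes tighter binding.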

Chain of ZNF721 full-length (Q8TF20 other isoform, or with tags, fused parts or gaps): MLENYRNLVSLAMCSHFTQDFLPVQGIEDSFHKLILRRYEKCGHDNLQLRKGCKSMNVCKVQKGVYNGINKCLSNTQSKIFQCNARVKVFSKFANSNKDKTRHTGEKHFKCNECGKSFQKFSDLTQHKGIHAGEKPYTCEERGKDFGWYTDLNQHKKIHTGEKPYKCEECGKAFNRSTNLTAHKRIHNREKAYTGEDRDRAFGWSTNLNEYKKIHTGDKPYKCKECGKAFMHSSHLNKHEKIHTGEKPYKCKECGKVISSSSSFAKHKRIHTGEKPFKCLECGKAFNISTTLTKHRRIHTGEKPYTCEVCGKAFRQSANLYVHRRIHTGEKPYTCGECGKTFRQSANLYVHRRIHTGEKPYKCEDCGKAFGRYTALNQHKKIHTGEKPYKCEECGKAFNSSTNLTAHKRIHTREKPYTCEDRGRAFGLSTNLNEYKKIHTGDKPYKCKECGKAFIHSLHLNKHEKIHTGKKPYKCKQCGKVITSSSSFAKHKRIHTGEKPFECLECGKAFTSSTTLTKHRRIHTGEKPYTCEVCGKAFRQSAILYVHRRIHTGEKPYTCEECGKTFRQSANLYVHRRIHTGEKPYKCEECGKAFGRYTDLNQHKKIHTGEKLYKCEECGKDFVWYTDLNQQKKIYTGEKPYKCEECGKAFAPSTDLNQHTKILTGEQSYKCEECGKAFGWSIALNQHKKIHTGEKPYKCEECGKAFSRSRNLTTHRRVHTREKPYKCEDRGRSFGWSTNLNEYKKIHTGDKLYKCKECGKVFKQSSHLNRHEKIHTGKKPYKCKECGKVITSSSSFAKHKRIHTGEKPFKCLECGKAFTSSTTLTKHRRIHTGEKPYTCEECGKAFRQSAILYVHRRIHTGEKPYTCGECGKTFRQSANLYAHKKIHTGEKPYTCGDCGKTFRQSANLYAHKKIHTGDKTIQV

Row | Sequence | binding signal
1 | CCCCCCACCG | 0.17 relative 10-mer count
2 | AAAAAAGCAT | 0.343 relative 10-mer count
3 | CTCCCCACCA | 0.115 relative 10-mer count
4 | GCGTACCCTA | 0.111 relative 10-mer count
5 | CCTCCTCCCC | 0.169 relative 10-mer count
6 | GTGGGGTGGA | 0.103 relative 10-mer count
7 | CCCCCCTCCA | 0.13 relative 10-mer count
8 | ACAAAAAAAC | 0.151 relative 10-mer count
9 | CCCCACCCAA | 0.134 relative 10-mer count
10 | CAACAAAACA | 0.111 relative 10-mer count
11 | CCGCCGCCCC | 0.169 relative 10-mer count
12 | AAAAAAGCGC | 0.115 relative 10-mer count
13 | CCAAAAAAAA | 0.211 relative 10-mer count
14 | CTCCCCTCCC | 0.135 relative 10-mer count
15 | ACCCTCCCAC | 0.119 relative 10-mer count
16 | CCCCCGCGCC | 0.116 relative 10-mer count
17 | AAAGCTATCC | 0.165 relative 10-mer count
18 | CCACCACCGC | 0.11 relative 10-mer count
19 | CCCGCCCCCA | 0.153 relative 10-mer count
20 | AAAGCAGTAC | 0.156 relative 10-mer count

Row | Sequence | binding signal
21 | AGCGTTTCCA | 0.214 relative 10-mer count
22 | CATCCCCACC | 0.126 relative 10-mer count
23 | AGGGGGGAGG | 0.149 relative 10-mer count
24 | AAAAAAGCGG | 0.11 relative 10-mer count
25 | ACAAAAAAAG | 0.12 relative 10-mer count
26 | CGCCACCCAC | 0.123 relative 10-mer count
27 | AAAAAAAAGC | 0.653 relative 10-mer count
28 | AGCGTATCCT | 0.146 relative 10-mer count
29 | CTCCCACCCC | 0.224 relative 10-mer count
30 | CCCCGTCCCC | 0.212 relative 10-mer count
31 | CCACCGCCCC | 0.256 relative 10-mer count
32 | CCCATCCCCA | 0.106 relative 10-mer count
33 | CCCGCCCCAC | 0.207 relative 10-mer count
34 | GGGAGGGGGA | 0.161 relative 10-mer count
35 | CCGACCCACC | 0.115 relative 10-mer count
36 | CCCCACCCCC | 0.447 relative 10-mer count
37 | GCTTCATACA | 0.231 relative 10-mer count
38 | CCGCCCACCC | 0.268 relative 10-mer count
39 | GCCACCCCCC | 0.138 relative 10-mer count
40 | CCCACACCCA | 0.107 relative 10-mer count
